According to PubChem BioAssay (NCI):
This is part of a sample that, as a whole, favours compounds with a hit. Of some 83,000 tested, about 20% had one in any assay.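 Activity criterion: percent growth below 10, measured after cells in 96-well plates were exposed to a single compound concentration for 48 hours.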 Unmarked numbers belong to inactive results. The source made the active and inactive calls.

Columns and labels:
Assay in all cases: NCI-60 one-dose screen, 48 h (100 = growth as untreated, 0 = no growth, -100 = all killed)
Conditions in all cases: 10 µM unless noted
[1] = system: T-47D breast
[2] = system: BT-549 breast
[3] = system: MDA-MB-435 melanoma
[4] = system: SW-620 colon
[5] = system: MCF7 breast
[6] = system: HCT-116 colon
[7] = system: HCC-2998 colon
[8] = system: KM12 colon

| Compound | growth [1] | growth [2] | growth [3] | growth [4] | growth [5] | growth [6] | growth [7] | growth [8] |
| --- | --- | --- | --- | --- | --- | --- | --- | --- |
| OCC(O)C(O)CC1SCCS1 (centres undefined) | 97.1% | 102% | 105% | 99.7% | 103% | 104% | 108% | 103% |
| CCN(CCO)CCNc1ccc(C)c2sc3cc(OC)ccc3c(=O)c12 | 90.1% | 88.7% | 86.2% | 38.4% | 52.6% | 20.5% | 64.5% | 69.2% |
| CN1NC(c2ccccc2)NN(C)C1=O | 95.7% | 109% | 102% | 91.1% | 96.3% | 101% | 103% | 118% |
| O=C1C=C(OCC=C(C(F)(F)F)C(F)(F)F)c2ccccc2C1=O | -68.9% (active) | 39% | -40.2% (active) | -34.9% (active) | -76.8% (active) | -33.3% (active) | -12.1% (active) | 43.3% |
| COc1ccc(Cn2cc3c(c2-c2ccccc2)CCc2cnoc2-3)cc1OC | 28.3% | 45.8% | -33.9% (active) | 25.2% | 11.4% | 22.8% | 37.4% | 29.2% |
| CC[n+]1c(C)ccc2cc(C)ccc21 | 91.3% | 95% | 118% | 99.5% | 94.1% | 97.1% |  | 80.7% |
| CCCCCCCCCCCCCCCCCC1=NCCN1CS(=O)(=O)O | 57.4% | 93.5% | -19.9% (active) | 4.2% (active) | 30.3% | 44.2% |  | 16.4% |
| NC(CSC(c1ccccc1)(c1ccccc1)c1ccccc1)C(=O)NCC(=O)O (centres undefined) | 96.1% | 70.4% | -5.86% (active) | 41.6% | 45% | 40.8% |  | 77.5% |
| Cc1c(Cc2ccccc2)c(=O)oc2c(C)c(OCC(=O)n3nc(C#N)cc3N)ccc12 | 81.9% | 90.3% | 102% | 101% | 89.7% | 95.3% | 104% | 98.7% |
| COc1cccc(Cn2cc3c(c2)-c2oncc2CC3)c1 | 65.2% | 66% | -47% (active) | 26.4% | 18.4% | 8.74% (active) | -32.4% (active) | 5.03% (active) |
| CCOC(=O)c1cc(-c2ccc(OC)cc2)[nH]c1NNC(=O)CCOC | 95.2% | 91.9% | 96.9% | 101% | 113% | 93.8% |  | 118% |
| CC(C)(C)c1cc(C[P+](c2ccc(Cl)cc2)(c2ccc(Cl)cc2)c2ccc(Cl)cc2)cc(C(C)(C)C)c1O | 56.1% | 102% | 84.7% | 79.6% | 65.1% | 40.7% | 107% | 88.9% |
| COc1ccc(C(=O)N2N=C(c3ccc(Br)cc3)CC2c2cn(-c3ccccc3)nc2-c2ccccc2)cc1 (centres undefined) | 61.1% | 87.7% | 48.6% | 29.6% | 33.8% | -23.3% (active) | 55.9% | 55.6% |
| CCCCCCC(C(=O)OCC)(C(=O)OCC)C1CCCCCC1 | 91.9% | 104% | 103% | 99.1% | 96.3% | 99% |  | 105% |
| CCN(CC)CCOC(=O)c1cccnc1 | 96.6% | 105% | 96.3% | 103% | 95.1% | 98.1% |  | 103% |
| O=C(O)/C(Br)=C/c1c[nH]c2ccc(Br)cc12 | 184% | 121% | 117% | 110% | 137% | 98.2% |  | 103% |
| CCC(C)(CC)c1ccc(O)c(C)c1 | 101% | 98.9% | 109% | 107% | 99% | 96.6% | 116% | 107% |
